This passage reports outcome and AC50 results from PubChem BioAssay AID652128 (Broad Institute, 2013).

The other results are listed elsewhere or left out. Results filed as inconclusive are left out. Activity calls are given as the source filed them.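 Rule for the calls: active = fitted half-maximal concentration for signal loss at or below twice the highest dose tested, in every separate run (actives reach about 64 µM in these data); inconclusive = runs disagree, or flat partial signal loss, or poor fit; inactive = the rest.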

The test in a line: DNA binders displacing acridine orange – biochemical, fluorescence polarization, cherry-pick, artefact control for RAD52 inhibitor project, dose response (AID 652128). The note with it: Salmon sperm DNA/acridine orange FP displacement, DNA binding. A general note: In fluorescence polarisation assays a small probe gives low polarisation when free and higher when bound to something large.
Regarding `O=C1CCC(C(=O)OCC(=O)Nc2ccc(OC(F)F)cc2)=NN1`, the compound was classed as inactive. Turning to `CCOCCCNC(=S)Nc1ccc2nc(N3CCN(CC)CC3)cc(C)c2c1`, the compound was classed as inactive. In general, AC50 refers to the midpoint of the concentration-response curve, whichever way the signal moves. Consider `CCN(CC)CCOc1ccc2c(c1)C(=NNC(=O)c1ccccn1)c1cc(OCCN(CC)CC)ccc1-2`, for which the concentration at half-maximal activity (AC50) was 4.27 µM (active).

As to `Cc1cc(C)c2nc3nc(C)cc(C)c3c(N)c2c1`, the AC50 is 30 µM (active). Turning to `CN(C)CCN1CCN(c2cc(-c3cccc(Cl)c3)nc3ccnn23)CC1`, the compound was called inactive. Regarding `CN1CCC(CN)(N2CCN(c3ccccc3)CC2)CC1`, the outcome was inactive. The same measure, in the same setting: the same measure for `CCN1CCCC1CNC(=O)c1ccc2c(c1)NC(=O)/C(=C\c1ccccc1F)S2` (configuration not stated): “inactive”; for `COC1=C(N2CCOCC2)C(=O)c2ccccc2C1=O`: “inactive”; for `Nc1ccc(OCC(O)C[n+]2ccc(CCS(=O)(=O)[O-])cc2)cc1` (configuration not stated): “inactive”. Regarding `CN1CCN(CCCNC(=O)c2ccc(/C=C3\Oc4ccccc4N(Cc4ccc(Cl)cc4)C3=O)cc2)CC1`, the result was inactive.

Turning to `CCC1CCCCN1CCCNC(=O)c1cc2c(Cl)nc3ccccc3c2s1` (configuration not stated), the half-maximal activity concentration (AC50) was 49 µM (active). As for `CCN1CCN(CCNC(=O)c2ccc(/C=C3/Sc4ccccc4N(Cc4cccc(C)c4)C3=O)cc2)CC1`, the compound was called inactive. The same measure, in the same setting: the same measure for `Cc1ccc2c(c1)C1CN(C)CCC1N2S(=O)(=O)c1ccc(Oc2ccc([N+](=O)[O-])cc2)cc1` (configuration not stated): “inactive”; for `C[C@H]1CN([C@@H](C)CO)C(=O)CCCn2nncc2CO[C@@H]1CN(C)C(=O)Nc1ccc(N2CCN(C)CC2)cc1`: “inactive”; for `CC(=O)Nc1ccc(CNc2nc(NCCN(C)C)nc3cc(-c4ccccc4)sc23)cc1`: “inactive”. `CC(C)C(=O)N1CC(=O)Nc2ccc(F)cc2C1c1ccc(F)cc1` (configuration not stated): the outcome was inactive. As for `CCn1cc(CN2CCC(C(=O)Nc3cccc(-c4cccc(Cl)c4)c3)CC2)cn1`, the compound was called inactive. The same measure, in the same setting: the same measure for `CC(=O)c1cccc(-c2cnc3c(NC=O)cc(-c4ccc(N5CCN(C)CC5)cc4)cn23)c1`: “inactive”. Consider `CC(=O)Nc1cc(-c2ccc(N3CCN(C)CC3)cc2)cn2c(-c3cccc(C(=O)N(C)C)c3)cnc12`, for which the result was inactive.

Take `COc1cccc(CNc2nc(NCc3cccs3)nc3ccsc23)c1`: the compound was called inactive. Regarding `COc1cccc2sc(N(CCCN(C)C)C(=O)C(c3ccccc3)c3ccccc3)nc12`, the compound was classed as inactive. On the same count and under the same terms, the same measure for `Cc1cccc(-c2nc3ccc(C(=O)NCCN4CCN(C)CC4)cc3nc2-c2cccc(C)c2)c1`: “inactive”; for `CCN(CC(=O)Nc1ccc(NC(C)=O)cc1)C(=O)C1CC(=O)N(c2ccc3c(c2)OCCO3)C1` (configuration not stated): “inactive”. Take `CN(C)CCNC(=O)c1cccc(-c2cnc3c(NC=O)cc(-c4cccc(C(F)(F)F)c4)cn23)c1`: the compound was called inactive. For `CN(C)CCNC(=O)c1ccc(-c2cn3c(-c4ccc(Oc5ccccc5)cc4)cnc3cn2)cc1`, the result was inactive. Take `CN1CCN(c2nc(Nc3ccc(O)cc3)nc3ccccc23)CC1`: the call was inactive. For `CN(C)CCNC(=O)c1ccc(Cl)c2cc3ccccc3nc12`, the half-maximal activity concentration (AC50) is 13.1 µM (active).
